Experimental data from PubChem BioAssay AID463173 (ICCB-Longwood Screening Facility, Harvard Medical School, 2010).
The campaign covered roughly 52,000 compounds. About 1,700 (3.3%) were called active. Rule as the data show it: active = survival mostly below about 52% (no sharp cut-off); inactive = mostly above about 56%. Many of the other results were omitted from the sample, so actives are more common in it than they were.

Test system: Wild type
Assay: S. aureus survival, RN4220 and DeltatarO strains – OD600, teichoic acid synthesis inhibitors, primary screen (AID 463173)
Conditions: S. aureus RN4220 wild type/DeltatarO growth, OD600, 18 h, stronger effect = lower value, screened at 18.75 µg/mL (by protocol)

Compound | survival
Cc1ccc(CNCc2c(C(=O)O)n(Cc3ccccc3C)c3cc(C)ccc23)cc1 | 63% (inactive)
O=C1CC(=O)SC(c2ccccc2)=N1 | 105% (inactive)
CCc1ccc(NC(=O)CC2C(=O)N(c3ccccc3)C(=O)N2C(C)C)cc1 (centres undefined) | -6% (active)
COc1ccc(OCC(=O)Nc2nnc(S(=O)(=O)N3CCc4ccccc43)s2)cc1 | 73% (inactive)
COc1ccc(-c2cc(C(F)(F)F)nc(NCc3ccccc3)n2)cc1 | -5% (active)
Cc1ccc(C(NC(=O)Cc2cccs2)C(=O)Nc2ccc(C(C)C)cc2)cc1 (centres undefined) | 82% (inactive)
CCOc1ccccc1N(CC)C(=O)c1cc2ccc3cccnc3c2[nH]1 | 74% (inactive)
Clc1ccc2[nH]c3nc4ccccc4nc3c2c1 | 104% (inactive)
COc1ccc(-c2nc(S(=O)(=O)c3ccccc3)c(N3CCC(C)CC3)o2)cc1 | 89% (inactive)
O=C(NCCc1ccc(Cl)cc1)C1CCN(c2ncnc3c2nc2n3CCCCC2)CC1 | 80% (inactive)
CC(C)(C)C(=O)NCCc1nc2ccccc2n1CCCCOc1ccc(Cl)cc1 | 28% (inactive)
Nc1ccc(-c2ccc(N)cc2C(F)(F)F)c(C(F)(F)F)c1 | 117% (inactive)
CCOC(=O)c1cnc2ccc(OC(F)(F)F)cc2c1Nc1ccccc1C(=O)O | 52% (inactive)
COc1ccc(CC(=O)Nc2sc3c(c2C(=O)Nc2ccc(C)cc2)CCCCC3)cc1 | 136% (inactive)
Cc1ccc(CN2CCCn3nc(C(=O)NCCc4ccccc4C)cc3C2=O)cc1 | 79% (inactive)
CCN(CC)S(=O)(=O)c1cc(-c2onc(C)c2C)ccc1OC | 87% (inactive)
COc1ccc(-c2nc3sc(CCNS(=O)(=O)c4ccccc4)c(C)n3n2)cc1 | 57% (inactive)
Cc1cccc(NC(c2cccc(Cl)c2)c2ccc3cccnc3c2O)n1 (centres undefined) | 4% (active)
COc1ccc(-n2c(SCC(=O)NCc3ccco3)nc3c([nH]c4ccccc43)c2=O)cc1 | 75% (inactive)
Oc1ccc(Br)cc1C1CC(c2ccccc2)=NC(c2ccco2)N1 (centres undefined) | 1% (active)
CCOC(=O)c1cc(-c2ccccc2)n(-c2cccc(C(=O)Nc3cccc(SC)c3)c2)c1C | 0% (active)
CCOc1ccc(CC(=O)NCCc2sc3nc(-c4ccc(F)cc4)nn3c2C)cc1 | 71% (inactive)
O=C(Cn1cc(S(=O)(=O)c2ccccc2)c(=O)c2cc3c(cc21)OCO3)Nc1ccc(Cl)cc1 | 65% (inactive)

Compound | survival
COc1ccc(NC(=O)c2cc3c(=O)n(Cc4cccnc4)ccc3nc2C)c(OC)c1 | 88% (inactive)
COc1cccc(-n2c(=O)c3cc(OC)c(OC)cc3n(CC(=O)Nc3ccc(F)cc3)c2=O)c1 | 73% (inactive)
CCOC(=O)c1c(NC(=O)COc2ccc(F)cc2)sc2c1CCC(C)C2 (centres undefined) | 69% (inactive)
Cc1c(Cl)cccc1-n1nc(C)c2c(C)cc(=O)n(CC(=O)N3CCCc4ccccc43)c21 | 71% (inactive)
COc1ccc(OC)c(Nc2ncnc3c2cnn3-c2ccc(C)cc2)c1 | 14% (active)
CCOC(=O)c1noc2ncnc(NCc3ccccc3OC)c12 | 72% (inactive)
CC(C)OCCCNC(=O)C(=O)Nc1ccc2nc3n(c(=O)c2c1)CCCCC3 | 99% (inactive)
CCN(CC)C(=O)C(C(F)(F)F)C(F)(F)F | 103% (inactive)
CCOC(=O)c1ccc(N2C(=O)c3n[nH]c(-c4ccco4)c3C2c2ccc(F)cc2)cc1 (centres undefined) | 9% (active)
COc1ccc(Cl)cc1NC(=O)NCCn1c(=O)oc2ccc(C)cc21 | 62% (inactive)
O=S(=O)(c1ccccc1)c1nnn2c1nc(NCc1ccc(Cl)cc1)c1sccc12 | 88% (inactive)
CCCCCOC(=O)CSc1ncnc2c1sc1nc(N3CCOCC3)c3c(c12)CCCC3 | 61% (inactive)
Cc1cccc(NC(=O)Cn2nnc(C(=O)Nc3ccccc3Br)c2N)c1C | 0% (active)
CC(C)Nc1nc(C#N)nc(NC(C)C)n1 | 130% (inactive)
Cc1cc(C)n(-c2nc3ccccc3nc2Nc2cccc(C)c2C)n1 | 7% (active)
COC(=O)c1cc2sc(C)cc2n1Cc1ccc(F)cc1Cl | 65% (inactive)
CC1CCN(C(=O)c2c(NC(=O)c3ccccc3Cl)sc3c2CCC(C(C)(C)C)C3)CC1 (centres undefined) | 2% (active)
COc1ccc(CCNS(=O)(=O)c2ccc(F)c(C(=O)Nc3ccc(Cl)cc3)c2)cc1OC | 126% (inactive)
COc1cccc(-c2nc(CS(=O)(=O)CC(=O)NCCc3ccc(Cl)cc3)c(C)o2)c1 | 78% (inactive)
O=C(c1ccc(F)cc1)n1nc(-c2cccnc2)nc1NCc1ccccc1 | 81% (inactive)
CN(C)CCNC(=O)C(=O)NCC(c1ccc2c(c1)OCO2)N1CCOCC1 (centres undefined) | 73% (inactive)
CCC(=O)N1CCc2cc(S(=O)(=O)NCCC(=O)Nc3ccc(CC)cc3)ccc21 | 73% (inactive)
CC(C)c1ccc(S(=O)(=O)c2nnn3c2nc(N2CCCC2)c2sccc23)cc1 | 89% (inactive)

Compound | survival
O=C(CN1C(=O)COc2ccc(S(=O)(=O)N3CCOCC3)cc21)NCc1ccc(Cl)cc1 | 78% (inactive)
COCCn1c(SCC(=O)Nc2cc(Cl)ccc2OC)nc2c([nH]c3ccccc32)c1=O | 132% (inactive)
Cc1ccc(CCNC(=O)Cn2ncc3c([nH]c4ccc(C)cc43)c2=O)cc1 | 131% (inactive)
COc1ccc(-c2cn3cccnc3n2)cc1NC(=O)c1ccccc1C(F)(F)F | 69% (inactive)
COc1ccc(N(CC(=O)N2CCN(c3cccc(Cl)c3)CC2)S(=O)(=O)c2c(C)noc2C)cc1 | 84% (inactive)
COc1nnc(-c2ccc(N3CCCCC3)c(NC(=O)c3ccc(Cl)cc3)c2)c2ccccc12 | 96% (inactive)
O=c1nc2c(-c3ccc(F)cc3Cl)n[nH]n2c2ccccc12 | 72% (inactive)
Cc1ccc(COC(=O)c2[nH]c3c(c2C)C(=O)CC(c2ccc(Cl)cc2)C3)cc1 (centres undefined) | 84% (inactive)
O=C(NCc1ccc(F)cc1)c1c2c(nc3ccccc13)C(=O)N(C1CCCCC1)C2 | 99% (inactive)
CCNC(=O)c1cc2n(n1)CCCN(Cc1ccc(C)cc1)C2=O | 22% (inactive)
CCOC(=O)Cn1c(=O)n(CC2CCCO2)c2nc(-c3cccc(C)c3)nc(C(N)=O)c21 (centres undefined) | 55% (inactive)
O=C(Cn1c(=O)nc(-c2ccccc2)c2ccccc21)NCc1ccccc1Cl | 73% (inactive)
COc1ccc(CC2C(=O)Nc3ccc(Br)cc32)cc1OC (centres undefined) | 75% (inactive)
Cc1ccc(C)c(Cn2c(=O)n(CCCCC(=O)NCc3ccc4c(c3)OCO4)c(=O)c3ccccc32)c1 | 110% (inactive)
Cc1ccnc(NS(=O)(=O)c2cc(-c3cc(C)no3)ccc2C)c1 | 78% (inactive)
Oc1ccc(Cl)cc1C1=Nc2ccccc2N=C(c2cccc(Br)c2)C1 | 137% (inactive)
Cc1nnc(SCc2nc(-c3ccc(Cl)cc3)no2)n1-c1ccc(F)cc1 | 100% (inactive)
O=C(CSCc1cc(=O)c2ccccc2[nH]1)Nc1cccc(C(F)(F)F)c1 | 124% (inactive)
Cc1ccc(O)c(C(CC(=O)NCC2(c3ccccc3)CCCC2)c2ccccc2)c1 (centres undefined) | 6% (active)
COc1cc(OC)cc(C(=O)N2CCN(C(=O)COc3ccccc3)CC2)c1 | 64% (inactive)
CC(C)(C)C1CCc2c(sc(NC(=O)c3ccc(Cl)cc3)c2C(=O)NCc2ccco2)C1 (centres undefined) | 95% (inactive)
CCOC(=O)c1ccc(Nc2cc(-c3ccccc3)nc(C)n2)cc1 | 83% (inactive)
CCOc1ccc(OC(=O)c2c(-c3ccccc3Cl)noc2C)cc1 | 59% (inactive)

Compound | survival
CCOc1ccc(-n2c(SCc3nc(-c4ccccc4C)no3)nnc2-c2ccccc2)cc1 | 84% (inactive)
Cc1ccc(CNC(=O)CSc2nc3n[nH]c(C)c3c(=N)n2-c2ccccc2Cl)cc1 | 83% (inactive)
CCN(CC)c1ccc(NC(=O)CN2C(=O)c3cccnc3Oc3ccccc32)c(C)c1 | 135% (inactive)
Cc1ccc(-n2nnc(-c3nc(-c4cccs4)no3)c2N)cc1C | 100% (inactive)
N#Cc1c(NC(=O)c2cc3nc(-c4ccc(Br)cc4)cc(C(F)(F)F)n3n2)sc2c1CCCC2 | 0% (active)
Cc1cccc(OCC(=O)N(Cc2ccccc2)c2ccccn2)c1 | 87% (inactive)
O=C(Cn1c(C(=O)NC2CCCCC2)cc2sccc21)c1ccccc1 | 136% (inactive)
CN(C)c1ccc(-c2nnc3n(Cc4ccccc4)c(=O)c4ccccc4n23)cc1 | 83% (inactive)
COc1ccc(CC(=O)NCCc2csc3nc(-c4ccccc4F)nn23)cc1 | 55% (inactive)
Cc1cccc2nc(-c3ccccn3)c(Nc3ccccc3)n12 | 21% (active)
Cc1ccc(-c2nc(NC(=O)CSc3ncnc4sc5c(c34)CCC(C)C5)ns2)cc1 (centres undefined) | 75% (inactive)
Cc1cccc(NC(=O)NCCn2c(=O)oc3ccc(C)cc32)c1 | 88% (inactive)
COc1ccc(C)cc1S(=O)(=O)Nc1cccc(-c2ccc(N3CCCC3)nn2)c1 | 77% (inactive)
O=C(CC1(O)C(=O)N(CCc2ccccc2)c2ccc(Br)cc21)c1ccccc1 (centres undefined) | 15% (inactive)
CCC(=O)N1CCc2cc(Br)cc(S(=O)(=O)N3CCN(c4ccccc4OC)CC3)c21 | 72% (inactive)
Cc1noc(-c2ccc(-c3noc(-c4ccccc4)n3)cc2)n1 | -6% (active)
COCCNC(=O)Nc1ccc2c(c1)nc(C)n2C | 87% (inactive)
CCCCNC(=O)c1cccc(-n2c(C)nc3cccnc32)c1 | 73% (inactive)
CS(=O)(=O)CCC(C(=O)Nc1cccc(C(F)(F)F)c1)N1Cc2ccccc2C1=O (centres undefined) | -1% (active)
Cc1ccc(-c2c(C(=O)NCCc3ccc(Cl)cc3)oc(=O)c3ccccc23)cc1 | 57% (inactive)
